Screens as filed in PubChem.
Hits are enriched below; roughly 19% of the tested compounds scored in any of these assays.
KB-3-1 cytotox: kills parental KB-3-1 adenocarcinoma cells. KB-3-1 viability, CellTiter-Glo ATP luminescence, 72 h. Potency, µM (highest dose often 46.1 µM), most hits filed as cytotoxic. 400,000 compounds, 1.4% hits. AID 1347075; also: nearly all actives have a fitted effect of over 60% in size
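Parental KB-3-1 viability, qHTS format: 72 h compound exposure, 37 °C; CellTiter-Glo; media-only wells and DMSO plates as controls; concentration-effect fits on corrected data.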
DT40 TDP1 CPT: growth inhibition of DT40 Tdp1-/-;hTDP1 cells with camptothecin (screen for TDP1 inhibitors); chicken DT40 Tdp1-/-;hTDP1 cells + 20 nM CPT, ATP luminescence, 48 h; Potency, µM (doses to about 46.2 µM), for inactives: at the top dose activity change, negative = growth inhibition, most hits filed as inhibitors; 420,000 compounds, 12% hits; also: nearly all actives have a fitted effect of over 55% in size
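Chicken DT40 Tdp1-/- cells stably complemented with human TDP1 were seeded at 400 cells/well in medium containing 20 nM camptothecin, exposed to pin-transferred compounds, and grown at 37 °C for at least 48 hr. Viability was read as ATP luminescence.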
HT1080-NT tox: kills 2HG-producing HT-1080-NT fibrosarcoma cells; Potency, µM (doses to about 46.1 µM), for inactives: at the top dose activity, negative = less viability, usual class: cytotoxic; AID 686970; 360,000 compounds, 1.6% hits; HT-1080-NT fibrosarcoma viability, CellTiter-Glo ATP luminescence, 48 h;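 also: NT is the 2HG producing partner of a matched IDH1 knockdown line; 0% = DMSO-treated cells and -100% = media-only wells without cells; nearly all actives have a fitted effect of over 55% in size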
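HT-1080-NT fibrosarcoma cells (2HG-overproducing), 750 cells/well in RPMI with 5% FBS, dosed after 2 h and incubated 48 h at 37C. CellTiter-Glo luminescence normalized to DMSO and no-cell wells; concentration-response curves fitted and classed.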
KB-V1 MDR tox: KB-V1 MDR subline cytotoxicity; 400,000 compounds, 3.4% hits; KB-V1 MDR cells viability, CellTiter-Glo, 72 h; Potency, µM (highest dose often 46.1 µM), hits mostly cytotoxic; also: nearly all actives have a fitted effect of over 60% in size
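qHTS viability screen in drug-selected KB-V1 MDR cells: 72 h compound treatment at 37 degrees C, ATP luminescence end point.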
DT40 TDP1 no CPT: qHTS for Inhibitors of human tyrosyl-DNA phosphodiesterase 1 (TDP1): qHTS in cells in absence of CPT; DT40 Tdp1-/- hTDP1 cells, no CPT, ATP luminescence, 48 h; Potency, µM (top dose mostly 46.2 µM), for inactives: at the highest dose activity change, negative = growth inhibition, most hits filed as inhibitors; 420,000 compounds, 15% hits; AID 686978, 2013; also: nearly all actives have a fitted effect of over 55% in size
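Compound effects on proliferation are scored in DT40 Tdp1-/-;hTDP1 cells in the absence of CPT. ATP levels (CellTiter-Glo luminescence) are recorded after a ≥48 hr, 37 °C incubation.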
HT1080 IDH1KD tx: HT-1080 IDH1 knockdown cell toxicity (counter line); HT-1080 IDH1 knockdown viability, ATP luminescence, 48 h; Potency, µM (top dose mostly 46.1 µM), without a hit: at the highest dose activity, negative = toxicity, most hits filed as cytotoxic; 360,000 compounds, 2% hits; AID 686971;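 also: 0% = DMSO wells and -100% = cell-free medium wells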
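Knockdown cells (IDH1KD HT-1080) received compounds 2 h after plating at 750 cells/well and were kept 48 h at 37 °C in 5% FBS RPMI. A CellTiter-Glo luminescence read gave % activity for curve fitting.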
* hit, by the source's call; i = inactive; u = inconclusive; x = no result shown; [ ] = remark or other dose. Calls follow the shape of the dose curve; as a rule, active = well fitted curve in the direction sought with a large enough effect; inconclusive = small, poorly fitted or top-dose-only effect, or another doubt; inactive = no such curve, though single readings can be large; an effect the other way counts as inactive or inconclusive. Unless noted, % is scaled to controls: 0 for no effect and ±100 for the full control effect; potency is read from the fitted curve at half-maximal effect.

SMILES	KB-3-1 cytotox	DT40 TDP1 CPT	HT1080-NT tox	KB-V1 MDR tox	DT40 TDP1 no CPT	HT1080 IDH1KD tx
CCOc1ccccc1CNC(=O)Cn1nc(C)c2nn(-c3ccc(Cl)cc3)c(C)c2c1=O	x	u	x	x	18µM*	x
COc1ccc(-c2coc3c(C(=O)NCc4ccc(OC)c(OC)c4)cccc23)c(C)c1	i	8.2µM*	u	u	6.5µM*	4.1µM*
Cc1ccc(C)c(N2CCN(C(=O)c3cc4ccc5cccnc5c4[nH]3)CC2)c1	i	29µM*	x	i	u	x
COc1ccc(/C=N/Nc2ncnc3sc(C)c(C)c23)cc1	i	2.9µM*	-9%	i	4.1µM*	-25%
O=C(Cn1c(=O)n(-c2ccccc2Cl)c(=O)c2sc3ccccc3c21)NC1CCCC1	i	-22%	x	i	-2%	x
CC(CCc1ccc2c(c1)OCO2)NN (stereo unspecified)	x	14%	x	x	2%	x
CCC(=O)NCc1nc2ccccc2n1Cc1ccccc1F	i	u	2%	23µM*	-10%	-5%
COC(=O)C[C@@H]1C=C[C@H](NC(=O)Nc2ccc(OC)cc2)[C@@H](CO)O1	i	-1%	18%	i	0%	23%
Cc1ccc2c(c1)C(c1ccccc1)N(C(=O)c1ccc(OC(C)C)cc1)CC(=O)N2 (stereo unspecified)	i	u	x	i	u	x
COc1cccc(-n2c(-c3ccccc3)c[nH]c2=S)c1	i	u	-17%	i	u	-3%
Cc1ccc(NC(=O)c2nc(S(=O)(=O)Cc3ccccc3F)ncc2Cl)cc1	i	1.3µM*	x	u	0.89µM*	x
CC(=O)Nc1ccc(NC(=O)C2c3ccccc3Oc3ccccc32)cc1	i	14%	11%	i	-2%	6%
CC(C)(C)c1ccc(-n2ncc3c2CCCC3NC(=O)CCN2CCCC2=O)cc1 (stereo unspecified)	i	6.5µM*	u	i	2.1µM*	18µM*
Brc1cc2c(cc1/C=N/Nc1nc(N3CCCC3)nc(N3CCOCC3)n1)OCO2	i	26µM*	13%	u	16µM*	18%
O=C(CSc1ccccc1F)NNC(=O)c1ccncc1	i	-6%	15%	i	22%	7%
CCn1cc(/C=C(\NC(=O)c2ccc(OC)cc2)C(=O)N2CCN(C)CC2)c2ccccc21	i	-27%	-11%	i	9%	-13%
COCCNc1ccnc(-c2ccccc2C)n1	x	-9%	x	x	1%	x
CC(=O)c1cccc(-c2ccnc3c2CC(C(=O)NCc2ccccc2)O3)c1 (stereo unspecified)	u	0.73µM*	u	i	0.65µM*	u
COC(=O)C1=C(C(=O)OC)SC2(S1)C(C(=O)OC)=C(C(=O)OC)SC1=C2c2cc(C)ccc2NC1(C)C	i	21µM*	-14%	i	15µM*	-22%
CC(C)N1C(=O)C(O)(C2COC(C)(C)CC2=O)c2ccccc21 (stereo unspecified)	i	5.8µM*	-1%	i	7.3µM*	-2%
O=C(COC(=O)c1ccc[nH]c1=O)NCCc1ccc(F)cc1	i	0%	10%	i	17%	10%
CCCc1cc(=O)[nH]c(SCC(=O)Nc2sccc2C#N)n1	i	-15%	3%	i	-3%	0%
COC(=O)c1cc(=O)n(Cc2ccc3c(c2)OCO3)c(=Nc2ccccc2)s1	u	12%	u	i	u	u
CCOc1cc(-c2c(C#N)c(N)nc3c2CCc2ccccc2-3)ccc1O	u	18µM*	-28%	23µM*	15µM*	u
CC(C)CCNC(=O)CCn1c(=O)c2cccn2c2cccnc21	x	8%	x	x	-16%	x
